Assay outcomes as filed in PubChem.
DUX4 inh: DUX4-mediated transcription inhibition. hit rate 0.8% among 37,000. activity change, negative = inhibition, % (concentration not given with the values). 293T-iDUX4 ZSCAN4-Gaussia luciferase reporter, 24 h; stronger effect = lower value;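 active = mean inhibition of at least 10% in the main channel, exceeding the control channel by a set limit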;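 note: 0% = median of neutral control wells and -100% = median of positive control wells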
Starred values were filed as active, the others as inactive; ! = not confirmed by another sample. Many of the other results were omitted from the sample, so hits are more common in it than they were.

SMILES | DUX4 inh
COc1ccc2c3c(n(C)c2c1)[C@@H](CO)N(C(=O)CN(C)C)CC31CN(C(=O)C2CCC2)C1 | 22
COc1ccc2c3c([nH]c2c1)[C@@H](CO)N(Cc1ccc(F)cc1)CC31CN(C)C1 | -5
O=C(N[C@@H]1CC[C@@H](CC(=O)N2CCc3ccccc3C2)O[C@H]1CO)C1CCOCC1 | 4
COCC(=O)N1CC2(CCN(Cc3ccccc3Cl)CC2)c2c([nH]c3cc(OC)ccc23)[C@H]1CO | -5
N#Cc1cccc(-c2ccc(C3[C@@H]4CN(C(=O)C5CCCCC5)C[C@H]3N4)cc2)c1 (stereo partly specified) | -52*!
O=C(C[C@@H]1CC[C@H]2[C@@H](COC[C@H](O)CN2CC2CCOCC2)O1)N1CCOCC1 | 5
COc1ccc(C#Cc2ccc([C@H]3[C@H](CO)N4CCCCN(C)C[C@@H]34)cc2)cc1 | -26*
COc1ccc2c3c([nH]c2c1)[C@H](CO)N(Cc1cccc(Cl)c1)CC31CN(C)C1 | -7
CO[C@@H]1CN(C)C(=O)c2ccc(NS(=O)(=O)CC(F)(F)F)cc2OC[C@@H](C)N(C(=O)c2ccc3c(c2)OCO3)C[C@H]1C | 2
COc1ccc2c3c(n(C)c2c1)[C@H](CO)NCC31CCN(Cc2ccc(F)cc2)CC1 | -8
OC[C@H]1[C@@H](c2ccc(C#Cc3cccnc3)cc2)[C@H]2CN(Cc3ccccc3F)CCCCN21 | -43*
O=C(CN1CCOCC1)N1C[C@@H]2N[C@H](C1)C2c1ccc(-c2ccccc2)cc1 (stereo partly specified) | 11
COc1ccc(C#Cc2ccc([C@@H]3[C@@H](CO)N4CCCCN(Cc5ccccc5F)C[C@@H]34)cc2)cc1 | -30*
COc1ccc(-c2ccc3c(c2)[C@H]2[C@H](CCN2Cc2ccncc2)[C@@H](CO)N3)cc1 | 7
C[C@@H]1CCCCO[C@H](CN(C)Cc2ccc(C(=O)Nc3ccccc3N)cc2)[C@@H](C)CN([C@@H](C)CO)C(=O)c2cc(N(C)C)ccc2O1 | -1
O=C(c1ccc(F)cc1)N1CC[C@@H]2[C@H](CO)Nc3ccc(C#CC4CC4)cc3[C@@H]21 | 0
CC(C)(O)C#Cc1ccc([C@@H]2[C@H]3CN(Cc4ccccc4F)CCCCN3[C@H]2CO)cc1 | 7
COc1ccc2c3c([nH]c2c1)[C@@H](CO)N(Cc1ccccc1F)CC31CN(C(=O)C2CCOCC2)C1 | -5
CCCC(=O)N1CC2(CN[C@@H](CO)c3c2c2ccc(OC)cc2n3C)C1 | 10
O=C(Nc1ccccc1F)N1CCCCN2[C@@H](CO)[C@H](c3ccc(C#Cc4cccnc4)cc3)[C@@H]2C1 | 5
OC[C@@H]1[C@H](c2ccc(-c3cccc(F)c3)cc2)[C@H]2CN(Cc3cncnc3)CCCCN12 | 6
COCC#Cc1ccc([C@@H]2[C@@H](CO)N3CCCCN(Cc4ccncc4)C[C@H]23)cc1 | 24
Cc1ccccc1S(=O)(=O)N1C[C@@H]2N[C@H](C1)C2c1ccc(/C=C/c2ccccc2)cc1 (stereo partly specified) | -37*
Cc1ccc(S(=O)(=O)Nc2ccc3c(c2)C(=O)N([C@H](C)CO)C[C@H](C)[C@H](CN(C)Cc2ccc(C(F)(F)F)cc2)O3)cc1 | -1
CCC(=O)N1[C@@H]2Cn3c(ccc(-c4ccncc4)c3=O)[C@H]1[C@@H](C(=O)NC1Cc3ccccc3C1)[C@@H]2CO | -5
SMILES | DUX4 inh
COc1ccc2c3c([nH]c2c1)[C@H](CO)N(Cc1ccccc1F)CC31CN(S(C)(=O)=O)C1 | -45*
CC(C)(O)C#Cc1ccc([C@H]2[C@@H](CO)N3CCCCN(Cc4ccccc4F)C[C@@H]23)cc1 | 19
COCC#Cc1ccc([C@H]2[C@@H](CO)N3CCCCN(S(=O)(=O)c4ccc(OC)cc4)C[C@H]23)cc1 | 3
COc1ccc2c3c([nH]c2c1)[C@H](CO)N(Cc1ccc(Cl)cc1)CC31CCN(C(=O)CN(C)C)CC1 | 11
O=C(C[C@H]1C[C@@H]2c3cc(NC(=O)Nc4ccccc4F)ccc3O[C@@H]2[C@H](CO)O1)NCc1cc(F)ccc1F | 0
COc1ccc2c3c(n(C)c2c1)[C@H](CO)N(C(=O)CN(C)C)CC31CN(S(C)(=O)=O)C1 | 18
O=C(c1cccc(F)c1)N1CCCCN2[C@H](C1)[C@H](c1ccc(/C=C/c3ccccc3)cc1)[C@@H]2CO | -9
N#Cc1cccc(-c2ccc3c(c2)[C@H]2[C@H](CCN2C(=O)c2ccncc2)[C@@H](CO)N3)c1 | 7
CCCNC(=O)Nc1ccc2c(c1)C(=O)N(C)[C@H]1CC[C@@H](CC(=O)O)O[C@@H]1CO2 | 0
O=C(CN1CCOCC1)N1CCCCN2[C@H](CO)[C@@H](c3ccc(C#Cc4ccccc4F)cc3)[C@@H]2C1 | -36*
C[C@@H]1CN([C@@H](C)CO)C(=O)c2ccccc2-c2ccccc2CO[C@@H]1CN(C)Cc1ccc(O)cc1 | 0
O=C(Cc1cccnc1)N1CC(=O)N2[C@H](CO)[C@@H](c3ccc(-c4cccc(F)c4)cc3)[C@H]2C1 | 9
COc1ccccc1CN1[C@@H](CO)[C@@H](c2ccccc2)C12CN(C(C)=O)C2 | 3
